{"source": "PubChem BioAssay AID493170", "about": "(National Center for Advancing Translational Sciences (NCATS), 2011)", "note": "Results filed as inconclusive are left out. Entries that show only a call come without a potency. Activity calls are given as the source filed them. The call rests on the fitted dose curve; in most records, active means well fitted inhibition curve with a large enough effect; inconclusive means small, poorly fitted or top-dose-only effect, or effect the other way; inactive means flat fitted curve, though single readings scatter. Potency means the concentration at half of the fitted maximal effect."}
{"target": "Ubiquitin carboxyl-terminal hydrolase 2 (Homo sapiens) (UniProt O75604)", "sequence (O75604 whole entry, looked up)": "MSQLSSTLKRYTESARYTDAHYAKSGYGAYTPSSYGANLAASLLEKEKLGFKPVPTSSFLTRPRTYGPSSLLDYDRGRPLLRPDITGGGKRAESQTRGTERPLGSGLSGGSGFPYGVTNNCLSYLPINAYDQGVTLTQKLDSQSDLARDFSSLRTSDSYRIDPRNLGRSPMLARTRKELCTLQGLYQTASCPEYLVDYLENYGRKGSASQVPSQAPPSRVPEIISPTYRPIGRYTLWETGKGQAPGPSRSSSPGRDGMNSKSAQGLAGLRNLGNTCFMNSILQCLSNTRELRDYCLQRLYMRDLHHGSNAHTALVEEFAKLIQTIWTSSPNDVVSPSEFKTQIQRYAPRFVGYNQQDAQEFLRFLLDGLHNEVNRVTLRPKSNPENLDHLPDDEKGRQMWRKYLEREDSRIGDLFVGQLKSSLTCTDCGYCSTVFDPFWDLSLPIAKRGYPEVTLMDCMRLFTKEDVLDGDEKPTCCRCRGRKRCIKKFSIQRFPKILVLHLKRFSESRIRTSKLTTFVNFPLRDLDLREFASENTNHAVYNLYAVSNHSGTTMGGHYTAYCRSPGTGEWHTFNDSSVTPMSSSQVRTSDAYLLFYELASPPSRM", "test": "Ub-rhodamine 110 based assay for inhibitors Ubiquitin-specific Protease USP2a; further: nearly all actives have a fitted effect of over 50% in size", "settings": "USP2a Ub-rhodamine110 cleavage, fluorescence; series mostly up to 38.3 µM", "method_in_brief": "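Kinetic fluorescence (485/531 nm) read each minute over 7 min after adding Ub-Rhod110 (150 nM final) to USP2a (5 nM final). The enzyme had 30 min RT exposure to compounds beforehand in Tris pH 8.0 buffer with CaCl2, CHAPS and beta-ME.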"}
{"smiles": "COc1cc(NC(=O)COC(=O)CSc2ccccc2F)c(C)cc1[N+](=O)[O-]", "Potency": "inactive"}
{"smiles": "CCC(C)NC(=O)CSC1=Nc2ccccc2C2=NC(c3ccccc3)C(=O)N12", "note": "(centres undefined)", "Potency": "inactive"}
{"smiles": "Cc1ccc(C(=O)C(=S)N2CCOCC2)cc1", "Potency": "inactive"}
{"smiles": "Oc1ccc(/C=N/NC(=S)N/N=C/c2ccc(O)cc2)cc1", "Potency": "inactive"}
{"smiles": "C#CCOCCOCCOCCNc1nc(N2CCN(C(=O)CCCCCCCCCCNC(=O)[C@@H](CCC(=O)O)n3cc(CCCCCN)nn3)CC2)nc(N2CCN(C(=O)CCCCCCCCCCNC(=O)[C@H]([C@@H](C)CC)n3cc(CCCCCN)nn3)CC2)n1", "Potency": "inactive"}
{"smiles": "O=C(c1ccco1)N1CCN(C(c2cccs2)c2sc3ncnn3c2O)CC1", "note": "(centres undefined)", "Potency": "inactive"}
{"smiles": "CC1CCCC(NC(=O)C2N(CCCN3CCCC3)C(=O)C3C(C(=O)Nc4ccc(Cl)cc4)C4C=CC32O4)C1C", "note": "(centres undefined)", "Potency": "inactive"}
{"smiles": "CCN(CC)CCNc1nc(-c2ccccc2)c2c(c1C#N)CC(C)(C)OC2", "Potency": "inactive"}
{"smiles": "O=C(CCc1nc(-c2ccccc2F)no1)NC1CCCCCC1", "Potency": "inactive"}
{"smiles": "Cc1ccc(NC(=O)c2onc(C)c2Cl)cc1", "Potency": "inactive"}
{"smiles": "CC(=O)NS(=O)(=O)c1ccc(NC(=O)c2cc(-c3ccc(C)c(C)c3)nc3ccccc23)cc1", "Potency": "11.2 µM (active)"}
{"smiles": "Nc1nc(NCCO)nc(NCC2CCCO2)c1[N+](=O)[O-]", "note": "(centres undefined)", "Potency": "inactive"}
{"smiles": "O=C(Nc1nnc(SCCC2OCCO2)s1)C1CC(=O)N(c2ccc(F)cc2)C1", "note": "(centres undefined)", "Potency": "7.94 µM (active)"}
{"smiles": "C=C(C)COc1ccc(-c2[nH]ncc2Oc2ccccc2OCC)c(O)c1", "Potency": "inactive"}
{"smiles": "Oc1ccccc1/C=N/Nc1ncc(Br)cn1", "Potency": "inactive"}
{"smiles": "O=C1c2ccccc2C(=O)N1CCC1=CCCCC1", "Potency": "inactive"}
{"smiles": "NC(=O)c1ncc(C(F)(F)F)cc1Oc1cccc(F)c1", "Potency": "inactive"}
{"smiles": "Cc1cccc(NCc2nc(-c3ccccc3)no2)c1", "Potency": "inactive"}
{"smiles": "Cc1ccc(S(=O)(=O)N2[C@@H](c3ccccc3F)C(C(=O)O)=CC[C@H]2c2ccc(Cl)c(Cl)c2)cc1", "Potency": "11.2 µM (active)"}
{"smiles": "Cc1ccc(O)c(CC(C)C)n1", "Potency": "inactive"}
{"smiles": "Cn1c(C(=O)N2CCN(Cc3ccc4c(c3)OCO4)CC2)cc2sccc21", "Potency": "inactive"}
{"smiles": "CCCCNc1nc2ccccc2nc1NS(=O)(=O)c1cccs1", "Potency": "inactive"}
{"smiles": "c1ccc(-c2nc3nc4ccccc4nc3n2Cc2ccco2)cc1", "Potency": "inactive"}
{"smiles": "c1ccc(Nc2c3c(nc4ncnn24)CCC3)cc1", "Potency": "inactive"}
{"smiles": "Cc1cc(Cl)ccc1NC(=S)NCCCN1CCCC1=O", "Potency": "inactive"}
{"smiles": "CCCCOC1(c2ccccc2)NC(=S)NN=C1c1ccccc1", "note": "(centres undefined)", "Potency": "inactive"}
{"smiles": "CCOc1ccc(CCn2c(-c3ccco3)nc3ccccc3c2=O)cc1OCC", "Potency": "inactive"}
{"smiles": "COc1cc(C)c(S(=O)(=O)NCc2ccc3c(c2)OCO3)cc1C", "Potency": "inactive"}
{"smiles": "CCCCCCCCCCOC(=O)Cn1c(COc2ccccc2)[n+](C)c2ccccc21", "Potency": "inactive"}
{"smiles": "COc1ccc(NC(=O)CSc2nc3sc(C)cc3c(=O)n2C)c(OC)c1", "Potency": "inactive"}
{"smiles": "COC(=O)C1CCN(C(=O)c2cc(-c3ccco3)nc3ccccc23)CC1", "Potency": "3.55 µM (active)"}
{"smiles": "CN(CC(=O)Nc1cccc2ccccc12)C(=O)c1ccc(NC(=O)CC#N)cc1", "Potency": "11.2 µM (active)"}
{"smiles": "COc1ccc(-c2nc(Cn3c(SCc4ccc(F)cc4)nc4ccncc43)c(C)o2)cc1OC", "Potency": "inactive"}
{"smiles": "CCCOc1ccc(/C=C2\\SC(=S)N(CC3CCCO3)C2=O)cc1", "note": "(centres undefined)", "Potency": "inactive"}
{"smiles": "COc1ccccc1C1NC(c2ccccc2OC)C(C)C(=O)C1C", "note": "(centres undefined)", "Potency": "inactive"}
{"smiles": "Cc1cc(C(=O)OCC(=O)c2cccc([N+](=O)[O-])c2)c2cccc(C)c2n1", "Potency": "10 µM (active)"}
{"smiles": "CCOc1ccc2[nH]c(=O)c(CN(CCc3ccccc3)C(=O)c3cnccn3)cc2c1", "Potency": "inactive"}
{"smiles": "CC(C)CC(=O)NC(=S)Nc1nc(-c2ccc(Cl)cc2)cs1", "Potency": "inactive"}
{"smiles": "CC1=NN(c2ccc(C)cc2)C(=O)/C1=C/c1ccc(-c2cc([N+](=O)[O-])ccc2O)o1", "Potency": "10 µM (active)"}
